Experimental data taken from the supplement of paper PMC6555819.

tested on: VDR:RXRa (NR concentration 270 nM, RXRa partner concentration 90 nM); assay: PBM binding z-score (relative to random genomic background probes); higher = stronger binding; sequences stand for … in GC…GCGATTGACAGCGTAGAATGAAGG
Experimental: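 Protein-binding microarray (Agilent 4x180K custom design, double-stranded 60-nt probes: 5' GC cap, 34-nt variable region, 24-nt constant primer region; full probe sequence given). Purified or IVT nuclear receptor:RXRα heterodimers (3:1 NR:RXRα, mostly 270:90 nM) or homodimers were incubated for 1 h in PBS with 2% milk and no ligand, then detected with Alexa488 antibodies. Fluorescence from o1-orientation probes (~5 replicates averaged) was converted to z-scores against 500 random hg19 background probes. Variable regions are seed direct-repeat (DR0–DR5) sites, all their single-nucleotide variants and half-site ablations.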

Sequence	PBM binding z-score
ATCCCTAGGTAAGACTCAGTTCAGTGAAGAACGC	1.05
ATCGAAAGGTCGACGAGGTGAGTTTACACCGTTT	5.25
GCTCGGAGGCCAAGGTCAGAGCTTTGTCCGTAGA	1.16
CATACAGGGTCAGCTAGGCCAGAGTGGGGACGGC	4.01
TCTTGTAGATCAACCAGGTTAAGAAAGCCTGAGT	1.04
TCTTGTAGATCAATCAGGTTAAGAAAGCCTGAGT	1
CGTCAAACTTCAAGGTAACGTAACAGAAAGCAGC	0.0642
GGAACGAGGGCAAGTAGATAGCAGAGTTTGATGG	0.536
CCAGACAGGTGAGAAGGCAACTCAGCCTCGATTA	-0.345
CCGACTGGGGCAAGGTTACGATAACGCACAGCCA	0.0294
TCTGCTAGGTCAGTTGGTCTGCTAACGAGCTGCC	0.0911
CCGACTGGGGCATAAGGTTACCACAAGCCAGCCC	0.105
TCTAGTTGGTCACGGAGGTCACATACGACGGGTA	5.92
CCTCGGAGGACAGAAGCTCAGAGCTGTCCGCTTT	-0.941
AGAACCAGGGCACGCTGAGTTGATAGCAGAGTAG	0.532
TCTAGCAGGCCAGAGGGTCACTCATGAGGTACGG	1.4
GGAACGAGGGCATTCGCGTTGATAGCATGGCGAT	1.53
TCTAGTTGGTCAAAGGTCCCACACTCGAAATGCG	1.12
TTACCAAGGTGAAAGGTCGTGGATGCACGCCTTG	3.28
CCTTACGGGTCACGAGGTTATAGCTCGACGAGCG	5.07

Sequence	PBM binding z-score
TAGCCTAGGTCATGCGGGCTAGTATAGTGTCGGC	2.11
GTACCAAGGTGAGTAGGTCGTTGATGAGTAGGCG	0.177
GCGACTGGGGCATCACCAGGTTACCATAACTTAA	-0.162
GCTAGCAGGCCATTTGCGTCACTCAATGACGGGC	-0.801
TCTTGTAGATCAATAGAGGTTAAGATAGTGCGCT	1.65
CGTCCAAGGTCAGAGCGGTCAGTGAATGCCGAGT	5.45
TATCGGAGGACACGAAAGGTCAGAGCTCGACATC	3.49
TGAATGAGGCTAAAGATCAGGGAACGTGGCGTCG	-0.503
CCTCGGAGGGCAGAAGGTCAGAGCTGTCCGCTTT	1.17
ATCGAAAGGTCGTGAGGTGAGAATACAGAAAGGC	3.48
CCTACTGGGCAATCAGGTCATTGATATCAACGTT	2.83
CGTCCAAGGTCAAAGCTCAGTGAAGAGATGACGG	3.77
TCGAGTATGTTAGGGGCATTCAGAATGGCGTCGA	0.88
CGTCCAAGGTCAATGCTAGGTCAGGGAAAGCATT	4.75
ATCGAGAGGTCGACGAGGTGAGTATACACCGTTT	4.87
TCATGTAGATCAAGCAGGTTAAGAAAGCCTGAGT	0.938
CCGAGTAGGTTATGGGGCCTTCAGGCAACGGTGA	-0.408
ACTATTAGTTGTCTTAGGGCAACCGATACGACGC	-0.0128
AGAATGTGGTTACCAAAGATCAGGGAAACGCTTG	-0.233
ACAGACAGGTGATTGAAGGTAACTCAGCTGGACG	-0.21
